The list is not random: actives were taken first. Their share in the collection is about 32%.
CYP2C9 activ: increases human cytochrome P450 2C9 activity. P11712. recombinant CYP2C9, luciferin-H conversion, luminescence; hits give high values; factor 1 = untreated enzyme, 0 = blocked. activation factor at 5 µM. 96,000 tested, 1.4% active. AID 1024;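 active = activation factor of 2 or more for CYP2C9 at a 5 µM dose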;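 also: 0 = sulfaphenazole-blocked wells and 1 = vehicle-only wells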
Target sequence (P11712 whole entry, looked up): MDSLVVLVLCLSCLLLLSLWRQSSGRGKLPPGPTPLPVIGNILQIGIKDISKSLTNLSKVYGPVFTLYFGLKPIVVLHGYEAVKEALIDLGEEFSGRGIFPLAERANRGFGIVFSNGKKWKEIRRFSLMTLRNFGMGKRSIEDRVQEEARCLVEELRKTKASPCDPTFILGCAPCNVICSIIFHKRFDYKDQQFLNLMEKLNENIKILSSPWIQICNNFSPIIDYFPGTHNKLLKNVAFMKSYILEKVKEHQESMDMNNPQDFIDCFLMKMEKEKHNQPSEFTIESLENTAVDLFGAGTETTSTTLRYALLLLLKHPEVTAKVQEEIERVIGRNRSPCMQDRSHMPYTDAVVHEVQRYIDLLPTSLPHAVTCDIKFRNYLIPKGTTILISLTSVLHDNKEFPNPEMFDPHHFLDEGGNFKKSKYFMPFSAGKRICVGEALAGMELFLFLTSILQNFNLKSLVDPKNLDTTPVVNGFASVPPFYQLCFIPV
CYP2C9 inh: inhibitors of human CYP2C9. P11712. CYP2C9 Supersomes, luciferin-H conversion, luminescence. inhibition, % at 5 µM. 96,000 tested, 20% active;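 active = blocking of liver enzyme CYP2C9 beyond about 50% at 5 µM, limit read from the data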
CYP2C19 inhib: blocks human cytochrome P450 2C19. CYP2C19 Supersomes, luciferin-H EGE luminescence, 30 min. inhibition, % at 5 µM. 96,000 tested, 21% active. AID 778;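 active = CYP2C19 inhibition above a set limit at 5 µM in the primary screen, cut at about 50% in these data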;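 also: plate controls were negative control wells for no effect and 2.5 mM tranylcypromine positive control for full effect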
CYP2C19 activ: increases human CYP2C19 enzyme activity; P33261; recombinant CYP2C19, luciferin-H EGE luminescence; hits give high values; 0 = fully inhibited enzyme, 1 = untreated enzyme; activation factor at 5 µM; 96,000 tested, under 10 active; AID 1025;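 active = activation factor of at least 2 at 5 µM in the primary screen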;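 also: 0 = wells with 2.5 mM tranylcypromine and 1 = vehicle-only wells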
PostGolgi ctrl: inhibits growth of the yeast control strain. efflux-deficient yeast background strain, growth absorbance A615, 16 h. 98,000 tested, 5% active. inhibition, % at 10 µM
PostGolgi yeast: growth inhibition of a yeast mutant, post-Golgi transport screen; post-Golgi transport phenotypic cell assay; inhibition, % at 10 µM; 98,000 tested, 0.9% active; AID 739;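 also: yeast cells grown in 1536-well plates; yeast grown about 18 h at 30C before absorbance read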
Numbers without * were called inactive. Rule as the data show it, unless noted: active = inhibition above about 30%; inactive = the rest.

How did COc1ccc(C(C)=O)cc1CSc1nc2ccccc2o1 do in these assays?
CYP2C9 activ: 0.4; CYP2C9 inh: 56*; CYP2C19 inhib: 41; CYP2C19 activ: 0.6; PostGolgi ctrl: 17; PostGolgi yeast: -2

How did CS(=O)(=O)N(CC(=O)NC1CCCCCC1)Cc1ccc(Cl)cc1 do in these assays?
CYP2C9 activ: 0.8; CYP2C9 inh: 15; CYP2C19 inhib: 23; CYP2C19 activ: 0.8; PostGolgi ctrl: 13; PostGolgi yeast: -2

How did Nc1c(C(=O)NCc2ccco2)c2nc3ccccc3nc2n1CCc1ccc(F)cc1 do in these assays?
CYP2C9 activ: 0.4; CYP2C9 inh: 58*; CYP2C19 inhib: 43; CYP2C19 activ: 0.6; PostGolgi ctrl: 15; PostGolgi yeast: 6

Results for CCCc1nn(C(=O)c2ccccc2)c2c1C(=O)CC(C)(C)C2 ?
CYP2C9 activ: 0.7; CYP2C9 inh: 31; CYP2C19 inhib: 23; CYP2C19 activ: 0.8; PostGolgi ctrl: 5; PostGolgi yeast: -4

Results for COc1ccc(C2C3=C(N=C4SCC(=O)N42)c2ccccc2CC3)cc1OC (centres undefined) ?
CYP2C9 activ: 0.5; CYP2C9 inh: 54*; CYP2C19 inhib: 39; CYP2C19 activ: 0.6; PostGolgi ctrl: 24; PostGolgi yeast: 11

How did CCOc1ccccc1-n1nnnc1SCC(=O)NC(=O)NCc1ccco1 do in these assays?
CYP2C9 activ: 0.7; CYP2C9 inh: 27; CYP2C19 inhib: 79*; CYP2C19 activ: 0.2; PostGolgi ctrl: 25; PostGolgi yeast: -2

How did O=C(NC1CCCCC1)NC1CC2CCCC(C1)N2C1CCCC1 (centres undefined) do in these assays?
PostGolgi ctrl: 6; PostGolgi yeast: 11

Results for CCOc1ccc2nc(C)cc(Nc3ccc4c(c3)OCCO4)c2c1 ?
CYP2C9 activ: 0.9; CYP2C9 inh: 12; CYP2C19 inhib: 34; CYP2C19 activ: 0.7; PostGolgi ctrl: -4; PostGolgi yeast: -14

How did Cc1ccc(C)c(CSc2nnc(-c3cccnc3)n2N)c1 do in these assays?
CYP2C9 activ: 1.1; CYP2C9 inh: -13; CYP2C19 inhib: 20; CYP2C19 activ: 0.8; PostGolgi ctrl: 14; PostGolgi yeast: 4

Results for COC(=O)[C@H](C)NC(=O)NC(C)CCc1ccccc1 (some centres undefined) ?
CYP2C9 activ: 0.7; CYP2C9 inh: 34; CYP2C19 inhib: 39; CYP2C19 activ: 0.6; PostGolgi ctrl: 36*; PostGolgi yeast: 6

Results for CC1=CC(C)(C)n2c(O)c(C3=NC(=S)NC3=O)c3cc(OC(=O)c4cccc5ccccc45)cc1c32 ?
CYP2C9 activ: 1; CYP2C9 inh: -3; CYP2C19 inhib: -10; CYP2C19 activ: 1.1; PostGolgi ctrl: -7; PostGolgi yeast: -5

How did CCOC(=O)N1CCC(NC(=O)c2cn(-c3ccc(OC)cc3)c(=O)c3ccccc23)CC1 do in these assays?
CYP2C9 activ: 0.1; CYP2C9 inh: 90*; CYP2C19 inhib: 91*; CYP2C19 activ: 0.1; PostGolgi ctrl: 13; PostGolgi yeast: -7

How did O=C(COc1ccc(S(=O)(=O)N2CCCCC2)cc1)N1CCCCCC1 do in these assays?
CYP2C9 activ: 1; CYP2C9 inh: 2; CYP2C19 inhib: -6; CYP2C19 activ: 1.1; PostGolgi ctrl: 2; PostGolgi yeast: -12

What do the screens show for `Cc1nc(-c2cccc(S(=O)(=O)N3CC(C)CC(C)C3)c2)cs1` (centres undefined)?
CYP2C9 activ: 1.1; CYP2C9 inh: -8; CYP2C19 inhib: -8; CYP2C19 activ: 1.1; PostGolgi ctrl: 17; PostGolgi yeast: 0

Results for C=CCNc1cnn(CC(C)=O)c(=O)c1Br ?
CYP2C9 activ: 1; CYP2C9 inh: -5; CYP2C19 inhib: 7; CYP2C19 activ: 0.9; PostGolgi ctrl: 14; PostGolgi yeast: 10

What do the screens show for `Cc1c(Cl)cccc1Nc1nc(N)nc(CSc2ncccn2)n1`?
CYP2C9 activ: 0.3; CYP2C9 inh: 67*; CYP2C19 inhib: 52*; CYP2C19 activ: 0.5; PostGolgi ctrl: 18; PostGolgi yeast: -2

Results for CCN1C(=O)C(O)(C2COC(C)(C)CC2=O)c2cc(Br)ccc21 (centres undefined) ?
CYP2C9 activ: 1.1; CYP2C9 inh: -10; CYP2C19 inhib: 42; CYP2C19 activ: 0.6; PostGolgi ctrl: 3; PostGolgi yeast: 1

What do the screens show for `COC(=O)Nc1ccc(S(=O)(=O)Nc2cccc3ccccc23)cc1`?
PostGolgi ctrl: 11; PostGolgi yeast: 7

Results for COc1cccc(NC(=O)Nc2ccc3nsnc3c2)c1 ?
CYP2C9 activ: 0.4; CYP2C9 inh: 64*; CYP2C19 inhib: -1; CYP2C19 activ: 1; PostGolgi ctrl: 4; PostGolgi yeast: 14

How did CCOc1cc(CN2CCCCC2)ccc1OC do in these assays?
CYP2C9 activ: 1.1; CYP2C9 inh: -13; CYP2C19 inhib: 9; CYP2C19 activ: 0.9; PostGolgi ctrl: 6; PostGolgi yeast: 0

Results for COc1ccc(C2c3sc(=O)[nH]c3SC3C4CCC(C4)C23)cc1 (centres undefined) ?
CYP2C9 activ: 0.8; CYP2C9 inh: 16; CYP2C19 inhib: 56*; CYP2C19 activ: 0.4; PostGolgi ctrl: 27; PostGolgi yeast: 8

How did CCOC(=O)c1c(C)[nH]c(C)c1C(=O)COC(=O)[C@@H]1CCCN1S(=O)(=O)c1ccc(Cl)cc1 do in these assays?
CYP2C9 activ: 0.2; CYP2C9 inh: 80*; CYP2C19 inhib: 93*; CYP2C19 activ: 0.1; PostGolgi ctrl: 1; PostGolgi yeast: 2

What do the screens show for `COc1ccc(NC(=O)c2cc3n(n2)C(C(F)(F)F)CC(c2ccc(OC)cc2)N3)cc1` (centres undefined)?
CYP2C9 activ: 0.7; CYP2C9 inh: 26; CYP2C19 inhib: 12; CYP2C19 activ: 0.9; PostGolgi ctrl: 1; PostGolgi yeast: 3

What do the screens show for `Sc1oc(-c2ccccc2)cc1C=Nc1ccccc1`?
CYP2C9 activ: 0.7; CYP2C9 inh: 29; CYP2C19 inhib: 2; CYP2C19 activ: 1; PostGolgi ctrl: 5; PostGolgi yeast: -5

How did CCCCOC(=O)CSc1nc2c(cc1C#N)C(=O)CC(C)(C)C2 do in these assays?
CYP2C9 activ: 0.4; CYP2C9 inh: 64*; CYP2C19 inhib: 49; CYP2C19 activ: 0.5; PostGolgi ctrl: 14; PostGolgi yeast: 16

Results for Cc1ccc2nc(SCC(=O)Nc3ccc4c(c3)OCCO4)[nH]c2c1 ?
CYP2C9 activ: 0.2; CYP2C9 inh: 83*; CYP2C19 inhib: 32; CYP2C19 activ: 0.7; PostGolgi ctrl: 12; PostGolgi yeast: 5

How did O=C(NCc1ccco1)c1nnc(Cc2ccc(Cl)cc2)o1 do in these assays?
CYP2C9 activ: 1.3; CYP2C9 inh: -31; CYP2C19 inhib: 23; CYP2C19 activ: 0.8; PostGolgi ctrl: 13; PostGolgi yeast: 2

How did COc1cc(NC(=O)c2ccco2)ccc1NC(=O)c1ccccc1Cl do in these assays?
CYP2C9 activ: 0.3; CYP2C9 inh: 72*; CYP2C19 inhib: 51*; CYP2C19 activ: 0.5; PostGolgi ctrl: 4; PostGolgi yeast: -11

Bioassay records from PubChem BioAssay.
